Peg3 promoter: reduces Peg3 promoter-driven luciferase expression in HeLa; HeLa PEG-Prom luciferase reporter, luminescence, overnight; inhibition, % at 20 µM; 1.7% of 360,000 active; AID 588405;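 active means inhibition of at least 50% at 20 µM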
CF NFkB inh: inhibitors of cystic fibrosis induced NF-kB; KKLEB NF-kB-GFP reporter, PAF-induced, GFP fluorescence overnight; inhibition, % at 5 µM; 0.86% of 360,000 active;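 active means at least 50% inhibition at 5 µM, scaled per plate between neutral and stimulator controls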;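 further: PAF is a Pseudomonas aeruginosa culture filtrate used as stimulus; plate controls were PAF-stimulated DMSO wells for no effect and unstimulated DMSO wells for full effect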
TWEAK Fn14 block: blocks TWEAK-Fn14 interaction in a reporter cell assay. TWEAK-stimulated Fn14 reporter cells, luciferase luminescence, 8 h. inhibition, % at 10 µM. AID 1159606. 2% of 360,000 active; in the data active means inhibition above about 50%
HIF-2a inh: inhibitors of HIF-2a; 0.72% of 360,000 active; inhibition, % at 18.8 µM; 786-0 RCC cells HIF-2a reporter, luciferase luminescence, overnight;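 active means inhibition of the luminescence signal of 40% or more relative to plate controls, in a single-dose primary screen at 18.75 µM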
KKLEB cytotox: reduces viability of KKLEB cystic fibrosis airway cells. KKLEB CF airway cells viability, ATPlite luminescence, overnight; stronger effect = lower value; cells stimulated with P. aeruginosa culture filtrate. 0.36% of 360,000 active. activity change (cytotoxicity), % at 5 µM. AID 602141;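 active means corrected activity change at or below -50% at 5 µM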
TROY signal inh: inhibitors of TROY-dependent NF-kB signaling | AID 1347056 | inhibition, % at 10 µM | 0.98% of 360,000 active | Q293 LMP1-TROYcd NF-kB luciferase reporter, 4 h;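 active means compounds whose plate-normalised and pattern-corrected inhibition of the luciferase reporter signal at the single screening dose is 50% or more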
Starred values were filed as active, the others as inactive; . = not tested or not shown. Sampled rows, rich in hits. Any-hit rate of the full collection: about 4%.

SMILES	Peg3 promoter	CF NFkB inh	TWEAK Fn14 block	HIF-2a inh	KKLEB cytotox	TROY signal inh
COc1cc(NC(=S)NCCC(c2ccccc2)c2ccccc2)c(OC)cc1Cl	53*	6	30	16	-4	53*
Cc1ccc(NC(=O)c2ccc(Nc3c([N+](=O)[O-])cc([N+](=O)[O-])cc3[N+](=O)[O-])cc2)cc1	32	-85	94*	22	23	66*
Cc1nc(Cl)c(C(=O)NCc2ccccc2)c(C)c1Cl	1	-6	-8	-6	-4	11
O=C(/C=C/Nc1ccc(S(=O)(=O)Nc2ncccn2)cc1)c1cccs1	5	11	60*	-9	2	42
Cc1c(C(=O)c2no[n+]([O-])c2C(=O)c2cnn(C)c2C)cnn1C	43	63*	25	-10	-27	-4
Cc1nn(-c2ccccn2)c2c1C(c1ccccc1Cl)C1=C(N2)c2ccccc2C1=O (configuration not stated)	36	29	50*	14	-12	16
O=C(O)CC(NC(=O)COc1ccccc1)c1cccc([N+](=O)[O-])c1 (configuration not stated)	5	-4	5	12	17	-7
CC(C)N1CCc2c(sc(NC(=O)c3cc(-c4cccs4)nc4ccccc34)c2C(N)=O)C1	78*	-59	-14	26	-18	-6
Cc1cc(=O)oc2cc(OCC(=O)N3CC(=O)Nc4ccccc43)c(Cl)cc12	6	15	-6	10	-6	12
O=C(CSC1=NCCS1)Nc1ccnc2ccccc12	23	32	52*	16	-8	29
COC(=O)C1CCN(c2cc(=O)n(C3CCCCC3)c(=O)[nH]2)CC1	11	-6	95*	9	3	.
CCCc1cc(=O)oc2c(C)c3occ(C)c3cc12	25	-24	-12	13	-12	-6
CC(C(=O)N1CCCC1)N(c1ccccc1)S(C)(=O)=O (configuration not stated)	6	22	6	15	-8	-5
COc1ccc(N(CC(=O)Nc2ccc3c(c2)OCCO3)S(C)(=O)=O)c(OC)c1	-56	-1	62*	22	5	45
CCCCCSc1nncc(=O)[nH]1	2	-9	1	0	2	-11
COc1ccc(C(CNCC(O)COc2c(C)ccc(C)c2C)N(C)C)cc1 (configuration not stated)	0	1	5	13	-17	7
c1ccc(-c2ccc(-c3cn4c(n3)CCC4)cc2)cc1	-109	-17	55*	-158	-23	30
O=C(c1cc(-c2cccc(O)c2)on1)N1CCN(C(c2ccccc2)c2ccccc2)CC1	82*	29	36	-32	-13	30
CC(C)(CNC(=S)NCCc1ccccc1)CNC(=S)NCCc1ccccc1	48	3	56*	-3	-14	38
O=C(c1ccco1)N1CCN(c2nc(C(F)(F)F)nc3c2nnn3Cc2ccccc2)CC1	17	-6	55*	-55	1	53*
CC(/C=C1\SC(=S)N(CCCC(=O)Nc2ccc(C(=O)O)cc2)C1=O)=C\c1ccccc1	-70	-15	50*	-78	29	-3
Cn1c2ccccc2c(=O)c2ccc(NCc3ccc4c(c3)OCO4)cc21	-110	-54	-38	-178	13	-45
O=C(Nc1ccc(-c2nc3ccccc3o2)cc1)c1ccc(N2C(=O)C3C4C=CC(C4)C3C2=O)cc1 (configuration not stated)	-20	18	21	-87	-10	57*
Cc1[nH]c2ccccc2c1C(C#N)(C#N)C1C(=O)c2ccccc2C1=O	39	25	97*	3	15	53*
Cc1ccccc1NC(=O)C(C)Sc1nnc(CN2CCCC2)n1Cc1ccccc1 (configuration not stated)	-9	-9	-6	10	0	10
SMILES	Peg3 promoter	CF NFkB inh	TWEAK Fn14 block	HIF-2a inh	KKLEB cytotox	TROY signal inh
COC(=O)[C@@]1(Sc2ccc(C)cc2)CC(=O)N[C@@H]1c1ccc(C(F)(F)F)cc1	.	.	1	16	.	-2
Cc1ccc(C(C[N+](=O)[O-])c2c(-c3ccccc3O)[nH][nH]c2=O)cc1 (configuration not stated)	96*	28	10	-21	-10	-26
CC(=O)Nc1ccc2nc(NC(=O)CN3CCOCC3)sc2c1	3	-2	9	0	8	10
COc1ccc(CCC(=O)N/N=C(\C)c2ccc3c(c2)OCO3)cc1	1	-29	-18	5	14	4
CC1(C(=O)NCC2CC2)Cc2c(-c3ccccc3)ccnc2O1 (configuration not stated)	22	-4	12	4	8	7
CCc1ccc2oc(-c3ccc(OC)cc3)cc(=Nc3cccc(C(=O)O)c3)c2c1	-240	-34	85*	-164	-7	65*
CN(C)CCCNC(=O)C[C@H]1C[C@H](C(=O)N2CCCCC2)[C@@]2(CCc3ccccc3)c3[nH]c4cc(-c5ccco5)ccc4c3CCN2C1=O	95*	31	-21	-15	-35	9
O=C(CSc1nccc(=O)[nH]1)Nc1ccc2ccccc2c1	-4	-23	28	-25	-1	35
CC(c1ccccc1)N1C(=O)c2ccc(C(=O)Nc3ccccc3C(=O)O)cc2C1=O (configuration not stated)	11	15	45	-46	-28	28
CN(C)S(=O)(=O)c1cccc(COC(=O)CNC(=O)c2ccc(Br)o2)c1	-11	5	-7	-11	9	-13
CCOC(=O)C1=C(C)NC(C)=C(C(=O)OCC)C1C(=O)OCC(=O)NC1CCCCC1	39	23	-11	8	-2	4
O=C(CCCn1c(=S)[nH]c2ccsc2c1=O)Nc1ccc2c(c1)OCCO2	40	0	89*	29	-8	82*
CCOc1ccc(N2CC(C(=O)Nc3ccccc3C(=O)NC3CC3)CC2=O)cc1 (configuration not stated)	27	-2	6	16	-5	10
Cc1ccc(NC(=O)c2ccc3c(c2)OCCO3)nc1	-33	8	62*	-30	-11	29
CC1CCN(CCCN2C(=O)C3C(C(=O)Nc4ccc(Cl)cc4)C4C=CC3(O4)C2C(=O)NC2CCCCC2)CC1 (configuration not stated)	10	22	-20	7	-7	5
Cc1cccn2cc(-c3ccc(NC(=O)Cc4ccccc4)cc3)nc12	6	-21	-24	-33	12	89*
CSc1ccc(NC(=O)Nc2cc(C)ccn2)cc1	-137	0	69*	-98	-14	34
COc1cccc(/C=N/NC(=O)c2nc(-c3ccccc3)cc(-c3ccccc3)n2)c1O	48	-4	51*	6	-9	8
O=C(Nc1ccc(-c2nc3ccccc3o2)c(O)c1)c1cc(-n2cnnc2)ccc1Cl	-30	-3	66*	-34	9	38
CCOc1ccc(/C=C2\SC(=S)N(CCC(=O)N(CCO)c3ccccc3)C2=O)cc1	-6	6	22	57*	-1	-6
